Measurements from PubChem BioAssay (NCI).
The panel holds about 83,000 compounds, 20% with a hit somewhere; the sample as a whole holds those more often.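 Step 1: grow cells in 96-well plates. Step 2: add test compound at a single concentration. Step 3: incubate 48 h. Step 4: record percent growth.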 Values without a mark were called inactive. The source made the active and inactive calls. The calls were made as follows: active = growth percent below 10; inactive = the rest.

Assays:
Assay in all cases: NCI-60 one-dose screen, 48 h (100 = growth as untreated, 0 = no growth, -100 = all killed)
Conditions in all cases: 10 µM
SK-MEL-2 melanoma = tested on: SK-MEL-2 melanoma
EKVX NSCLC = tested on: EKVX NSCLC
UO-31 renal = tested on: UO-31 renal
TK-10 renal = tested on: TK-10 renal
ACHN renal = tested on: ACHN renal
CAKI-1 renal = tested on: CAKI-1 renal
A498 renal = tested on: A498 renal
CCRF-CEM leukemia = tested on: CCRF-CEM leukemia
MOLT-4 leukemia = tested on: MOLT-4 leukemia
SR leukemia = tested on: SR leukemia
RPMI-8226 leukemia = tested on: RPMI-8226 leukemia
OVCAR-8 ovarian = tested on: OVCAR-8 ovarian
OVCAR-5 ovarian = tested on: OVCAR-5 ovarian
OVCAR-4 ovarian = tested on: OVCAR-4 ovarian
SK-OV-3 ovarian = tested on: SK-OV-3 ovarian
IGROV1 ovarian = tested on: IGROV1 ovarian
OVCAR-3 ovarian = tested on: OVCAR-3 ovarian
HS 578T breast = tested on: HS 578T breast
NCI/ADR-RES ovarian = tested on: NCI/ADR-RES ovarian
SN12C renal = tested on: SN12C renal

| Structure (SMILES) | growth (SK-MEL-2 melanoma) | growth (EKVX NSCLC) | growth (UO-31 renal) | growth (TK-10 renal) | growth (ACHN renal) | growth (CAKI-1 renal) | growth (A498 renal) | growth (CCRF-CEM leukemia) | growth (MOLT-4 leukemia) | growth (SR leukemia) | growth (RPMI-8226 leukemia) | growth (OVCAR-8 ovarian) | growth (OVCAR-5 ovarian) | growth (OVCAR-4 ovarian) | growth (SK-OV-3 ovarian) | growth (IGROV1 ovarian) | growth (OVCAR-3 ovarian) | growth (HS 578T breast) | growth (NCI/ADR-RES ovarian) | growth (SN12C renal) [%] |
| --- | --- | --- | --- | --- | --- | --- | --- | --- | --- | --- | --- | --- | --- | --- | --- | --- | --- | --- | --- | --- |
| NC1CCC(Nc2nc(NCc3ccc(-c4ccco4)nc3)c3ncn(C4CCCC4)c3n2)CC1 (stereo not given) | -73.6% (active) | -2.93% (active) | 10.8% | 3.91% (active) | 2.36% (active) | 17.3% | -70.8% (active) | -0.411% (active) | -12.3% (active) | -3.17% (active) | -18.3% (active) | 11.8% | 25.1% | 2.67% (active) | -0.9% (active) | 8.71% (active) | 1.37% (active) | 10.7% | 79.5% |  |
| COCCOC(=O)NC(=O)Nc1ccc(C(=O)c2ccc(Cl)cc2)cc1 | 27.6% | 31.4% | 40.3% | 53.2% | 42.7% | 32.8% | 19.3% | 18.5% | 32.7% | 22.2% | 19.2% | 40.4% | 90.7% | 56.9% | 27.2% | 51.3% | 6.85% (active) | 32% | 18.9% |  |
| O=c1oc2c3ccc4cnccc4c3[nH]c2c2ccccc12 | 67.1% | 74.2% |  | 79.3% | 63.5% | 54.3% | 55.5% | -1.54% (active) | 13.7% | -51.3% (active) | -21.8% (active) | 24.3% |  | 25.2% | 89.1% | 21.2% | 38.2% | 68.1% | 71.5% | 73.8 |
| COc1ccc(-c2nnc(N3CCN(C(=O)CN4CCN(c5ccc(Cl)cc5)CC4)CC3)nc2-c2ccc(OC)cc2)cc1 | 65.7% | 45.4% |  | 90.6% | 85% |  | 73.7% | 47.2% | 8.77% (active) | 54.2% | -44.9% (active) | 66.1% | 114% | 61.5% | 102% | 62.7% | 73.1% | 72.2% | 81.8% | 57.5 |
| Cc1ccc2c3c(cccc13)-c1ccccc1C2=O | 97.2% | 67.8% | 75.2% | 94% | 96.8% | 89% | 78.2% | 83.5% | 87.4% | 94.1% | 97.8% | 94.2% | 113% | 105% | 92.1% | 94% | 108% | 94% | 99% |  |
| O=C(/C=C/c1ccc(Cl)cc1)c1ccc(Br)cc1 | 104% | 97.2% | 90% | 81.2% | 104% | 101% | -44.1% (active) | 110% | 97.7% | 71.4% | 28.1% | 103% | 91.8% | 92.5% | 100% | 88.2% | 100% | 124% | 101% |  |
| O=c1cc(CSc2nnc(-c3ccccc3)n2-c2ccc(F)cc2)c2ccc3ccccc3c2o1 | 79.7% | 95.3% | 65.6% | 104% | 99% | 88.6% | 118% | 108% | 82.7% | 88.5% | 101% | 93% | 94% | 99.2% | 99.7% | 92.2% | 97.5% | 103% | 84.3% |  |
| NC(=O)C1CCCN(Cc2c[nH]c3ccccc23)C1 (stereo not given) | 86.5% | 99.9% | 75.4% | 93.7% | 103% | 94.4% | 81% | 106% | 99.2% | 96.9% | 105% | 98.3% | 99.8% | 108% | 100% | 102% | 104% | 96.6% | 94.8% |  |
| COC(=O)[C@]12CC[C@@H](C)[C@H](C)[C@@H]1C1=CC[C@@H]3[C@@]4(C)CC(=O)[C@H](O)[C@@](C)(CO)[C@@H]4C(=O)C[C@@]3(C)[C@]1(C)CC2 | -4.44% (active) | 3.1% (active) | -75.4% (active) | 22.1% | -51.5% (active) | -66.4% (active) | -11.3% (active) | -13.7% (active) | -31.8% (active) | -51.3% (active) | -32.2% (active) | -8.97% (active) | 50.7% | 13.8% | 3.85% (active) | -27.7% (active) | -27.3% (active) | -1.78% (active) | -24.3% (active) |  |
| CCOC(=O)Nc1ccc2c(c1)C(=O)N(CCOC)c1ccccc1O2 | 39.9% | 45.4% | 62.2% | 58.7% | 48.1% | 38.7% | 4.67% (active) | 20.6% | 35% | 17.5% | 22.2% | 52.8% | 87.9% | 62.1% | 37.3% | 57.8% | 8.46% (active) | 44.4% | 24.1% |  |
| COc1ccc2nc(NC(=O)Nc3c(F)cccc3F)sc2c1 | 114% | 102% | 102% | 84.8% | 106% | 104% | 87.9% | 96.1% | 98.3% | 92% | 87.6% | 98.9% | 108% | 99.6% | 114% | 114% | 118% | 117% | 105% |  |
| N#CN1CC[C@H](C(=O)Nc2ncc(-c3ccccc3)s2)C1 | -43.8% (active) | -0.13% (active) | 7.47% (active) | -30.9% (active) | 4.65% (active) | 9.65% (active) | -47% (active) | 9.27% (active) | -19.7% (active) | 0.907% (active) | 3.84% (active) | 2.85% (active) | 1.27% (active) | -6.05% (active) | 5.15% (active) | 11% | -32.5% (active) | -7.39% (active) | 4.61% (active) |  |
| Clc1cc(Cl)c(OCCCCCCN2CCNCC2)c(Cl)c1 | 65.2% | 63.3% | 73.2% | 65.9% | 47.2% | 32.3% | 48.1% | 10.7% | -9.72% (active) | -13.9% (active) | -24.9% (active) | 76% | 71% | 86.9% | 98% | 46.6% | 45.7% | 55.3% | 75.8% |  |
| O=CNc1c(Cl)cc2c(c1Cl)Cc1cc([N+](=O)[O-])ccc1-2 | 38.1% | 30.7% |  | 90.3% | 68.7% | 82.1% |  | 14.7% | 33% | 57% | 13.9% | 58.8% | 82.3% | 50.8% | 68% | 38.6% | 41% | 75.3% | 57.4% | 80.6 |
| COc1cc(/C=C/C(=O)c2cc(-c3ccc(F)cc3)ccc2O)cc(OC)c1OC | 75.4% | 53% |  | 108% | 76.8% | 60.5% | 81.8% | -3.16% (active) | 26.3% | 49.9% | 7.24% (active) | 66.7% | 97.5% | 68.3% | 89.5% | 84.1% | 82.4% |  | 72.1% | 74.3 |
| O=S(=O)(NCCO)c1ccc(OCCOc2ccc(S(=O)(=O)NCCO)cc2)cc1 | 100% | 99.1% | 81.9% | 99.5% | 101% | 94.2% | 86.1% | 102% | 99.6% | 104% | 98% | 98.7% | 99.2% | 107% | 96.1% | 99.9% | 111% | 104% | 97.8% |  |
